Drawing on PMC8384837, “Expanding the binding specificity for RNA recognition by a PUF domain”, this text covers binding signal for seven sequences.

The first test concerns the target PUM1 PUF domain R3-VWF (Homo sapiens, UniProt Q14671 828-1176, C935V;R936W;Q939F). Kind of test: yeast three-hybrid, YBZ-1, SC-Leu-His + 0.5 mM 3-AT, 4 days. The following applies: tags: N-Gal4 AD-HA kept; label: inside an RPR1-promoter hybrid RNA with tandem MS2 sites; ssRNA. The method in brief: (§1)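 Each repeat of the Pumilio-1 PUF domain was randomized at its three base-contacting residues, and these libraries were co-expressed from a centromeric plasmid with matching RNA elements in strain YBZ-1. After four days on SC-Leu (input) or SC-Leu-His + 0.5 mM 3-AT (selection), the repeat regions were PCR-amplified and Illumina-sequenced. The interaction score compares variant frequency between input and selection as a log change, computed in log2 with a pseudocount of 1 for absent variants.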
As to “GGCUAGAACUAGUGGAUCCCCCGGCGCCCGGCGGCUCGAGCCCGGGUAAGUGUAAGUAGUCUGCAUGCCGCCGGGCGCCAUGCCUGCAGGUCGACUCUAGAAAACAUG”, the binding signal is 2.09 log2 enrichment (interaction score).

With “GGCUAGAACUAGUGGAUCCCCCGGCGCCCGGCGGCUCGAGCCCGGGUAAGUGUAAAUAGUCUGCAUGCCGCCGGGCGCCAUGCCUGCAGGUCGACUCUAGAAAACAUG”, the binding signal is 5.2 log2 enrichment (interaction score).

Consider “GGCUAGAACUAGUGGAUCCCCCGGCGCCCGGCGGCUCGAGCCCGGGUAAGUGUAAUUAGUCUGCAUGCCGCCGGGCGCCAUGCCUGCAGGUCGACUCUAGAAAACAUG”, for which the binding signal is 2.85 log2 enrichment (interaction score).

The next test addresses PUM1 PUF domain R5-KSL (Homo sapiens, UniProt Q14671 828-1176, C1007K;R1008S;Q1011L). The test is described as above. Conditions: tags: N-Gal4 AD-HA kept; label: inside an RPR1-promoter hybrid RNA with tandem MS2 sites; ssRNA. The method in brief:
as §1
In the case of “GGCUAGAACUAGUGGAUCCCCCGGCGCCCGGCGGCUCGAGCCCGGGUAAGUGUCAAUAGUCUGCAUGCCGCCGGGCGCCAUGCCUGCAGGUCGACUCUAGAAAACAUG”, the binding signal is 3.79 log2 enrichment (interaction score).

Regarding “GGCUAGAACUAGUGGAUCCCCCGGCGCCCGGCGGCUCGAGCCCGGGUAAGUGUAAAUAGUCUGCAUGCCGCCGGGCGCCAUGCCUGCAGGUCGACUCUAGAAAACAUG”, the binding signal was 0.96 log2 enrichment (interaction score).

In the case of “GGCUAGAACUAGUGGAUCCCCCGGCGCCCGGCGGCUCGAGCCCGGGUAAGUGUUAAUAGUCUGCAUGCCGCCGGGCGCCAUGCCUGCAGGUCGACUCUAGAAAACAUG”, the binding signal was 3.78 log2 enrichment (interaction score).

In the next test the target is PUM1 PUF domain R4-CFP (Homo sapiens, UniProt Q14671 828-1176, N971C;H972F;Q975P). The description is as above. The following applies: tags: N-Gal4 AD-HA kept; label: inside an RPR1-promoter hybrid RNA with tandem MS2 sites; ssRNA. The method in brief:
as §1
“GGCUAGAACUAGUGGAUCCCCCGGCGCCCGGCGGCUCGAGCCCGGGUAAGUGUAUAUAGUCUGCAUGCCGCCGGGCGCCAUGCCUGCAGGUCGACUCUAGAAAACAUG”: the binding signal was 6.56 log2 enrichment (interaction score).

As to “GGCUAGAACUAGUGGAUCCCCCGGCGCCCGGCGGCUCGAGCCCGGGUAAGUGUAAAUAGUCUGCAUGCCGCCGGGCGCCAUGCCUGCAGGUCGACUCUAGAAAACAUG”, the binding signal is 5.06 log2 enrichment (interaction score).

As for “GGCUAGAACUAGUGGAUCCCCCGGCGCCCGGCGGCUCGAGCCCGGGUAAGUGUACAUAGUCUGCAUGCCGCCGGGCGCCAUGCCUGCAGGUCGACUCUAGAAAACAUG”, the binding signal was 2.19 log2 enrichment (interaction score).
